# High-throughput results deposited in PubChem by National Center for Advancing Translational Sciences (NCATS).
# TDP1 block: TDP1 (human) enzyme inhibition. Potency, µM (titrated, usually from 130 µM), inactives show top-dose activity change, negative = inhibition, hits mostly inhibitors. actives 0.28% (n = 350,000). recombinant TDP1, AlphaScreen DNA substrate cleavage. Q9NUW8; note: potency is the fitted concentration of half-maximal effect; % is set by controls: 0 for no effect and ±100 for the full control effect; nearly all actives have a fitted effect of over 40% in size
#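 E. coli-derived human Tdp1, 1 nM final. Cpd preinc 15 min RT; substrate 15 nM final, 5 min RT; AS bead mix 10 ug/ml final, 10 min RT. Signal loss = tyrosine-FITC cleavage. No-enzyme wells = max signal.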
# CtBP-E1A inh: CtBP/E1A binding inhibition; actives 0.49% (n = 340,000); AlphaScreen GST-E1A/His-CtBP binding, 1536-well; stronger effect = lower value; activity change, % (no concentration beside the values); in the data active = activity change below about -65%; inconclusive = mostly about -30% to -63%; note: % is set by controls: 0 for no effect and ±100 for the full control effect
#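 In 5 uL wells, 23 nL compound meets equimolar GST-E1A and His-CtBP (5X stock 125 nM each) for 2 h, 37 °C. Beads (5X, 50 ug/mL) then 1 h, 37 °C, dark.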
# HP1b binding inh: inhibitors of HP1-beta chromodomain binding to methylated histone tails | P83916 | AlphaScreen HP1-beta / biotin-H3K9me3 peptide binding | Potency, µM (doses to about 114 µM), without a hit: at the top dose activity change, negative = inhibition, hits mostly inhibitors | actives 0.56% (n = 390,000) | AID 540317; note: potency is the fitted concentration of half-maximal effect; nearly all actives have a fitted effect of over 70% in size
#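 Compound inhibition of the preformed complex between 50 nM HP1-beta and 50 nM biotinylated H3K9me3 peptide was read by AlphaScreen. Buffer was PBS pH 7.4 with 0.01% Tween-20. Incubations ran 30 min at room temperature, with 10 ug/mL donor/acceptor beads.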
# Six1-Eya2 blk: inhibitors of human Six1/Eya2 interaction. activity change, % (no concentration beside the values). Q15475+O00167. AlphaScreen GST-Six1/His-Eya2 binding, biochemical; stronger effect = lower value. actives 0.56% (n = 360,000); in the data active = activity change below about -65%; inconclusive = mostly about -30% to -63%; note: % is set by controls: 0 for no effect and ±100 for the full control effect
# Target sequence (O00167 whole entry, looked up): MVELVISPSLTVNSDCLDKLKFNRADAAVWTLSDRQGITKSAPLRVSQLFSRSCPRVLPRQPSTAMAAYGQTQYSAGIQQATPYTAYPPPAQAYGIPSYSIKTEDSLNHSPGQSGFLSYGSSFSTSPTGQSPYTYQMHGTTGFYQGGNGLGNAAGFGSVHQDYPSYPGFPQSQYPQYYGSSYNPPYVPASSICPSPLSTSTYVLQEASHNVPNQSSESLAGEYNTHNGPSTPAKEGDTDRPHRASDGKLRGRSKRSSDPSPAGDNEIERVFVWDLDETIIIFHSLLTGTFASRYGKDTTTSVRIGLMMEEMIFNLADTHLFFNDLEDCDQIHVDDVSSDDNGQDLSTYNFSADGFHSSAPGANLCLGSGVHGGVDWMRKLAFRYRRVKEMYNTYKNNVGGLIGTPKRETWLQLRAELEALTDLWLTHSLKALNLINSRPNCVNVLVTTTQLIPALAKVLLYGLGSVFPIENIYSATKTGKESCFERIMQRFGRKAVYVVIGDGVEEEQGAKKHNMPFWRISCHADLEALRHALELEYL
# Target sequence (Q15475 whole entry, looked up): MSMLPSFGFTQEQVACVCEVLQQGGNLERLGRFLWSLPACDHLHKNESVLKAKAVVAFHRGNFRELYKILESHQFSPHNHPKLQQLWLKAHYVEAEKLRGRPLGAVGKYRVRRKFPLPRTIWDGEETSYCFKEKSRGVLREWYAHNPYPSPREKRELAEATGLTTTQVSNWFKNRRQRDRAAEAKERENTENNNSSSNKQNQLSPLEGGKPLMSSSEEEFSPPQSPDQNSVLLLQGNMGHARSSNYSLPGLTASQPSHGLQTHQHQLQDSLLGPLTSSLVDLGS
#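 AlphaScreen with GST-Six1 and His-Eya2 (5X mix: 250 nM and 500 nM), glutathione donor and nickel acceptor beads; buffer 50 mM Tris pH 8.0, 300 mM NaCl, 1 mM TCEP; 1 h at 37 C in the dark.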
# BAZ2B inh: blocks human BAZ2B; Q9UIF8; AlphaScreen BAZ2B-H3K14Ac peptide displacement; Potency, µM (highest dose often 114 µM), without a hit: top-dose activity change, negative = inhibition, hits mostly inhibitors; actives 4.4% (n = 360,000); note: potency is the fitted concentration of half-maximal effect; % is set by controls: 0 for no effect and ±100 for the full control effect; nearly all actives have a fitted effect of over 60% in size
#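 Compounds, titrated to a top concentration of 110 uM, were incubated 30 min at room temperature with preformed BAZ2B/acetyl-K14 H3 peptide complex (50 nM each). Proximity signal was measured by AlphaScreen after 20 min with beads.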
# JMJD2A Tudor inh: JMJD2A Tudor domain (human) inhibition. Potency, µM (highest dose often 114 µM), inactives show top-dose activity change, negative = inhibition, actives largely listed as inhibitors. AlphaScreen JMJD2A-Tudor / H3K4me3 peptide binding. actives 4.4% (n = 390,000); note: potency is the fitted concentration of half-maximal effect; % is set by controls: 0 for no effect and ±100 for the full control effect; nearly all actives have a fitted effect of over 50% in size
# * hit, by the source's call; i = inactive; ? = inconclusive; nt = no result shown; [ ] = dose if it differs, or a comment. Shown are actives, neighbours in structure and some others; about 5.3% of the full set was active somewhere. Unless noted, calls come from the whole dose curve; as a rule, active = well fitted inhibition curve with a large enough effect; inconclusive = small, poorly fitted or top-dose-only effect; inactive = no such curve, though single readings can be large or run the other way.
SMILES,TDP1 block,CtBP-E1A inh,HP1b binding inh,Six1-Eya2 blk,BAZ2B inh,JMJD2A Tudor inh
Cc1ccc2c(c1)c1c(n2CC(O)Cn2nc(C)c(Br)c2C)C(=O)CCC1 (stereo not drawn),-13.6%,6.8,10.4%,8.4,7.4%,-3.1%
CCOc1ccc(N(C(=O)c2ccc(OC)cc2)S(=O)(=O)c2ccc3c(c2)n(C)c(=O)n3C)cc1,7.0%,nt,5.3%,nt,?,?
COc1cc(S(=O)(=O)NCc2ccccn2)ccc1Cl,nt,8.8,1.3%,3.1,-1.9%,31.6µM*
CCOc1cc(/C=N/Nc2nc(C)cc(=O)[nH]2)ccc1O,nt,?,38.6%,?,-8.5%,-14.4%
O=C(c1ccc(-c2cccc(Cl)c2)o1)N1CCN(c2ccc([N+](=O)[O-])cc2)CC1,3.0%,1.0,-9.1%,5.6,0.2%,39.8µM*
Cc1cc(C(=O)CN2C(=O)NC(Cc3c[nH]c4ccccc34)C2=O)c(C)n1C (stereo not drawn),8.0%,-2.3,0.0%,-9.4,50.1µM*,?
CC(C)(N)C(=O)N[C@@H](Cc1cnc[nH]1)C(=O)N[C@H](Cc1ccc2ccccc2c1)C(=O)N[C@H](Cc1ccccc1)C(=O)N[C@@H](CCCCN)C(N)=O,11.5%,nt,nt,nt,nt,nt
CC(=O)Nc1ccc(S(=O)(=O)N2CCC(N3CCCCCC3)CC2)cc1,nt,-6.4,?,-23.7,-30.1%,20µM*
CCSC1=C(C#N)C(c2ccc3c(c2)OCO3)C2=C(CCCC2=O)N1 (stereo not drawn),-2.3%,3.3,27.7%,0.2,?,5.0%
C#CCOCCOCCOCCNc1nc(N2CCN(C(=O)[C@H](Cc3cc4ccccc4[nH]3)n3cc([C@@H](N)Cc4ccc(O)cc4)nn3)CC2)nc(N2CCN(C(=O)[C@H](Cc3cc4ccccc4[nH]3)n3cc([C@@H](N)CC(C)C)nn3)CC2)n1,9.5%,-24.8,-23.7%,-21.6,?,50.1µM*
O=C(COC(=O)c1ccc(Cl)nc1)Nc1ccc(S(=O)(=O)N2CCCC2)cc1,2.7%,-0.9,47.6%,-5.9,9.5%,-10.5%
COCCCNCCCOc1ccc(Cl)cc1Br,-2.0%,-12.3,?,-0.5,?,0.891µM*
O=C(O)c1ccc(Br)cn1,0.0%,-21.1,5.1%,?,22.4µM*,5.62µM*
CCOCCN1CCN(C(=O)CN2CCCC2=O)CC1,0.0%,1.4,8.2%,8.0,89.1µM*,?
CC(=O)Nc1ccc(Cl)c(C(N)=O)c1,1.1%,0.6,26.1%,3.9,-0.9%,-6.3%
COc1ccc(OC)c2c1C(=O)C(Cl)=C(Cl)C2=O,nt,0.9,2.24µM*,-5.2,44.7µM*,0.891µM*
Cc1c(C(=O)Nc2ccc(F)c(F)c2)oc2ccc(S(=O)(=O)N(C)C3CCCCC3)cc12,5.2%,nt,42.4%,nt,0.0%,-4.9%
Cn1cc([N+](=O)[O-])c(C(=O)Nc2ccc3nc(-c4ccccc4)[nH]c3c2)n1,2.7%,-16.0,6.8%,-18.4,-32.0%,-27.9%
O=C(N/N=C/c1ccc(-c2cccc([N+](=O)[O-])c2)o1)c1ccc([N+](=O)[O-])cc1,7.7%,7.8,-3.9%,-17.6,-29.7%,-29.2%
Cc1ccccc1NC(=O)C(=O)NCC1(c2ccccc2)CCCC1,-2.3%,nt,31.8%,nt,2.7%,5.0%
COc1cccc(CNC(C)C(=O)Nc2ccc3c(c2)OCCO3)c1 (stereo not drawn),1.2%,3.5,?,9.2,?,3.16µM*
Cn1c(=O)c(C#N)c(-c2ccc(F)cc2)c2cc(C(=O)c3cc(Cl)cc(Cl)c3O)cnc21,nt,?,?,-5.3,35.5µM*,44.7µM*
COc1ccc2c(c1)O[C@@H](c1ccc3c(c1)OCO3)[C@H](OC(=O)Nc1ccc(OC(F)F)cc1)C2=O,3.7%,nt,nt,nt,nt,nt
CCOCCn1c(N2CCCC2)nc2c1c(=O)[nH]c(=O)n2C,nt,nt,18.4%,6.2,56.2µM*,-6.3%
Cc1ccc(C2C=C(c3ccccc3OC(F)F)Nc3ncnn32)cc1 (stereo not drawn),6.6%,-1.3,35.2%,1.6,-7.2%,-17.0%
SMILES,TDP1 block,CtBP-E1A inh,HP1b binding inh,Six1-Eya2 blk,BAZ2B inh,JMJD2A Tudor inh
CC1CCCN(CCCOc2ccccc2-c2ccccc2)C1 (stereo not drawn),0.0%,2.9,?,-6.7,39.8µM*,1.12µM*
COc1ccc(N=N/C(=C\O)C(=O)c2cccs2)cc1,8.8%,-14.4,?,-26.7,11.2µM*,15.8µM*
Cc1ccc(CN(Cc2ccco2)c2cnc(S(C)(=O)=O)nc2C(=O)Nc2ccccc2Br)o1,1.6%,nt,41.2%,nt,-18.4%,?
COc1ccc(CCNC(=O)/C=C/c2ccco2)cc1,nt,4.9,?,-8.2,?,31.6µM*
CCc1cccc(C)c1NC(=O)C1CCN(S(=O)(=O)Cc2ccccc2)CC1,5.7%,nt,1.1%,nt,-13.3%,-19.9%
CCN1CCN(C(=S)c2ccc(Cl)cc2)CC1,0.9%,4.8,?,0.0,-1.4%,79.4µM*
O=C(CNC1CCCC1)Nc1ccc(N2CCCCCC2)cc1,10.7%,2.2,39.8µM*,?,22.4µM*,2.82µM*
CN(CC(=O)Nc1ccccc1C(F)(F)F)C(=O)c1cc(Cl)nc2ccccc12,-3.3%,5.8,15.0%,8.0,9.2%,-16.6%
CCOC(=O)c1c(C)[nH]c(C)c1S(=O)(=O)N1CCCC(C(=O)NCc2ccc(N(C)C)cc2)C1 (stereo not drawn),2.6%,nt,?,nt,?,?
CNCCCOc1ccc(C)cc1OC,11.9%,15.3,-36.9%,-0.3,39.8µM*,1.58µM*
CCc1ccc2oc(C(=O)Nc3ccccc3OC)cc(=O)c2c1,4.9%,nt,6.0%,nt,-1.5%,-12.8%
CCOC(=O)C1=C(C)N=c2s/c(=C/c3ccc(OCC(=O)O)cc3)c(=O)n2C1c1ccc(OC)cc1OC (stereo not drawn),nt,nt,-9.5%,-3.6,35.5µM*,50.1µM*
CCN1C(=O)c2cccc3cccc1c23,4.8%,13.7,8.9%,12.6,36.0%,31.6µM*
CN(C)c1ccc(N=Nc2ccccc2C(=O)OCC(=O)NC2CCCC2)cc1,11.0%,-65.8*,-86.5%,-70.7*,12.6µM*,31.6µM*
O=C(c1ccc(COc2ccccc2[N+](=O)[O-])o1)N1CCCCC1,3.1%,0.2,18.8%,-0.2,-4.5%,-17.5%
Cc1ccc2nc3c(cc2c1)CN(Cc1ccco1)C(=NCC1CCCO1)S3 (stereo not drawn),2.6%,-6.9,?,-8.3,-8.6%,56.2µM*
CCOc1ccc(Nc2cc(C)nc(-n3nc(C)cc3C)n2)cc1,3.9%,-78.7*,23.0%,-67.7*,?,?
Cc1ccc(Cn2ccn(Cc3ccc(C)cc3)c(=O)c2=O)cc1,1.3%,nt,30.9%,nt,-25.5%,-18.1%
